Laboratory results taken from ChEMBL document CHEMBL3433997, “St. Jude Leishmania screening dataset” (2016).
Where “and” joins values, the source holds several entries; their conditions need not be identical. Identical values can stand only once.

Tests used:
Type in all cases: functional
[1] = target: Solute carrier family 2, facilitated glucose transporter member 1 (Homo sapiens) (UniProt P11166); assay: ST_JUDE_LEISH: Cytotoxicity at 2uM final concentration against transgenic Leishmania Mexicana promastigotes LmGLUT1 that are glucose transport deficient and complemented with the human glucose transporter GLUT1. Activity is measured by DNA content using SYBR green in vitro
[2] = target: Hexose transporter 1 (Plasmodium falciparum) (UniProt O97467); assay: ST_JUDE_LEISH: Cytotoxicity at 2uM final concentration against transgenic Leishmania Mexicana promastigotes LmPfHT that are glucose transport deficient and complemented with the Plasmodium falciparum hexose transporter. Activity is measured by DNA content using SYBR green in vitro
[3] = target: Glucose transporter (Leishmania mexicana) (UniProt O61059); assay: ST_JUDE_LEISH: Cytotoxicity at 2uM final concentration against transgenic Leishmania Mexicana promastigotes LmGT2 that are glucose transport deficient and complemented with the L. Mexicana glucose transporter 2. Activity is measured by DNA content using SYBR green in vitro

Solute carrier family 2, facilitated glucose transporter member 1 (Homo sapiens), sequence (P11166 whole entry): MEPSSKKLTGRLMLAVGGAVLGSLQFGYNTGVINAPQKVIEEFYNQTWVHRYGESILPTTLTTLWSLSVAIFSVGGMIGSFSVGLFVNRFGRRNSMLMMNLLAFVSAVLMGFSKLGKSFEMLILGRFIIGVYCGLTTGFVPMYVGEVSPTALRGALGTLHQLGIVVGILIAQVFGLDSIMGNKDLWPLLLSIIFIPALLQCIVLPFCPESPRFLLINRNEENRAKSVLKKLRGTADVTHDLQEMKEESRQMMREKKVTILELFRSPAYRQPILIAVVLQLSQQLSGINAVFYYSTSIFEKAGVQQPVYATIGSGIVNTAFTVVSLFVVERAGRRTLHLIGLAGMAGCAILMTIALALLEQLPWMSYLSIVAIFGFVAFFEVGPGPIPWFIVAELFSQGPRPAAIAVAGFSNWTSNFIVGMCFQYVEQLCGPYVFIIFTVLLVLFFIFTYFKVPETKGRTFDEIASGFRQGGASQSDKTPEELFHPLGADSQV

Compound | inhibition [1] | inhibition [2] | inhibition [3]
COc1ccc(C=CC(=O)N2CCC(CN3CCC(c4c[nH]c5ccccc45)CC3)CC2)cc1OC | 1.11% | 0.91% | -0.06%
S=C(Nc1ccccc1Cl)NC1CCC(CN2CCC(c3c[nH]c4ccccc34)CC2)CC1 (configuration not stated) | 5.7% | 8.06% | 3.34%
CC[C@H]1CN2CC[C@@H]1C[C@H]2[C@H](O)c1cc(N2CCC(O)(c3ccccc3)CC2)nc2ccc(OC)cc12 | 5.33% | 4.26% | 1.87%
CC(C)CNCc1ccc(-c2cccc(CN(C(=O)NC3CCCCC3)C3CCN(Cc4ccccc4)CC3)c2)cc1 | 0.87% | -0.07% | 3.1%
S=C(NCCc1ccc(Cl)cc1)NC1CCC(CN2CCC(c3c[nH]c4ccccc34)CC2)CC1 (configuration not stated) | 2.11% and -0.48% | 0.01% and 3.61% | -2.05% and -1.85%
CS(=O)(=O)Nc1ccc2[nH]cc(C3CCN(CC4CCC(NC(=O)/C=C/c5ccc(Cl)c(Cl)c5)CC4)CC3)c2c1 (configuration not stated) | 0.82% | 6.93% | -0.55%
COc1cc2nc(N(C)C3CCN(Cc4ccccc4)CC3)nc(N)c2cc1OC | 69.8% | 46.7% | 25%
COC(=O)CN(C(=O)/C=C/c1ccc(Cl)c(Cl)c1)C1CCC(CN2CCC(c3c[nH]c4ccccc34)CC2)CC1 (configuration not stated) | 1.07% | 4.03% | 2.24%
CC[C@H]1CN2CC[C@H]1C[C@H]2[C@H](O)c1cc(Cl)nc2ccc(OC)cc12 | 2.23% | 1.71% | 1.61%
O=C(/C=C/c1ccc(Cl)c(Cl)c1)N1CCC(CN2C3CCC2CC(c2c[nH]c4ccccc24)C3)CC1 (configuration not stated) | 2.43% | 1.51% | 0.89%
O=S(=O)(NC1CCC(CN2CCC(c3c[nH]c4ccccc34)CC2)CC1)c1ccc(Cl)c(Cl)c1 (configuration not stated) | -2.62% | -1.92% | -2.55%
CN(c1cc(NC(=O)c2ccc(F)cc2)ccn1)C1CCN(Cc2ccc(C#N)cc2)CC1 | 2.42% | 2.29% | 4.46%
CSc1ccc(C[C@@H](C)NC[C@H](O)c2cccc(Cl)c2)cc1 | 2.36% | 1.34% | 2.94%
CN(c1cc(NC(=O)c2cccs2)ccn1)C1CCN(Cc2cccc(F)c2)CC1 | 3.38% | 3% | 5.71%
CCOC(=O)CCCN1C(=O)CN=C(c2ccccc2)c2cc(Cl)ccc21 | -1.02% | 0.13% | 3.48%
O=C(NC1CCC(CN2CCC(c3c[nH]c4ccccc34)CC2)CC1)c1cnn(-c2ccccc2)c1-c1ccccc1Cl (configuration not stated) | 4.74% | 10.3% | 3.95%
COc1cccc(C(=O)C2CC2CN2CC=C(c3c(C)[nH]c4ccccc34)CC2)c1 (configuration not stated) | 1.94% | -3.97% | 4.19%

Compound | inhibition [1] | inhibition [2] | inhibition [3]
Cc1cc(C(=O)NC2CCN(CC3(c4ccc(Cl)cc4)CCC3)CC2)on1 | 0.83% | -0.05% | 0.13%
CCCCOC(C(=O)OCC1CCCN1C)(c1ccccc1)c1ccccc1 (configuration not stated) | -0.11% | 1.91% | 2.05%
CN(c1cc(NC(=O)c2ccccc2)ccn1)C1CCN(Cc2cccc(F)c2)CC1 | 1.23% | 4.2% | 2.33%
COCCSc1ccc(CC(C)NCC(O)c2cccc(Cl)c2)cc1 (configuration not stated) | 0.56% | 0.25% | 0.74%
Cn1nc(-c2ccc(S(=O)(=O)NC3CCC(CN4CCC(c5c[nH]c6ccccc56)CC4)CC3)s2)cc1C(F)(F)F (configuration not stated) | 5.26% and 1.76% | 4.54% and 4.39% | 1.24% and 0.16%
CN1CCN(c2ccc3[nH]c(-c4ccc5[nH]c(-c6ccc(O)cc6)nc5c4)nc3c2)CC1 | 4.92% | 5.09% | 2.92%
C/C=C1/CN2CC[C@H]1C[C@H]2[C@H](O)c1ccnc2ccc(O)cc12 | -0.31% | -1.31% | -0.61%
O=C(/C=C/c1ccccc1Cl)NC1CCC(CN2CCC(c3c[nH]c4ccccc34)CC2)CC1 (configuration not stated) | 2.44% and 5.03% | 0.61% and 3.12% | -3.81% and 6.89%
CN(C)CCCn1cc(C(=O)OC2CC3CCC(C2)N3C)c2cc(-c3ccccc3)ccc21 (configuration not stated) | 12.9% | 6.68% | 9.57%
CC[C@H]1C[N+]2([O-])CC[C@@H]1C[C@H]2[C@H](O)c1cc(-c2ccccc2)nc2ccc(OC)cc12 | 5.08% | 2.87% | 4.7%
O=C(C=Cc1ccc(Br)cc1)NC1CCC(CN2CCC(c3c[nH]c4ccccc34)CC2)CC1 (configuration not stated) | 2.45% | 2.86% | 4.98%
O=C(NC1CCC(CN2CCC(c3c[nH]c4ccccc34)CC2)CC1)c1csc(-c2cccc(Cl)c2Cl)n1 (configuration not stated) | 5.32% | 4.16% | 2.71%
COc1ccc(OC)c(C=CC(=O)NC2CCC(CN3CCC(c4c[nH]c5ccccc45)CC3)CC2)c1 (configuration not stated) | -2.94% | -0.24% | -0.07%
CN(c1ccnc(Nc2ccc(CS(C)(=O)=O)cc2)n1)C1CCN(Cc2ccccc2)CC1 | 2.04% | 2.62% | 1.21%
O=C(CC1CCCC1)N(CC1CCN(Cc2ccc(C(F)(F)F)cc2)CC1)c1ccc(N2CCOCC2)c(F)c1 | 13.5% | 10.9% | 14%
CNC(=O)c1ccc2[nH]cc(C3CCN(CC4CCC(NC(=O)/C=C/c5ccc(Cl)c(Cl)c5)CC4)CC3)c2c1 (configuration not stated) | 9.29% | 7.99% | 4.82%
O=C(/C=C/c1ccc(Cl)c(Cl)c1)NCC1CCC(CN2CCC(c3c[nH]c4ccccc34)CC2)CC1 (configuration not stated) | 2.37% | -3.01% | 1.76%
